Test results: the supplement of paper PMC10849652
Targets with a hit are over-represented here; the source holds about 8,800 in all. About 0.5% of all pairs of compound and target were hits. A number with no mark means an inactive call.

Legend:
Experiment in all cases: log2 fold change, soluble protein after heating vs DMSO (PISA); higher = thermal stabilisation; K562 lysate, 10 uM; active = over 0.2 and 3.5 SD of the protein, either way, in both replicates (recomputed)
vemurafenib = compound: CCCS(=O)(=O)Nc1ccc(F)c(C(=O)c2c[nH]c3ncc(-c4ccc(Cl)cc4)cc23)c1F [vemurafenib]
In short: (§1)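 K562 pellets were dounce-homogenised in PBS pH 7.4 with 1 mM MgCl2, and the crude extract at 1 mg/mL protein was treated with 10 μM compound for 30 min. Aliquots were heated for 3 min across 48°C-58°C, pooled, and brought to 0.5% NP-40 at 4°C; soluble protein was the supernatant after 21,000xg for 90 min. Soluble protein was quantified by TMTpro 16plex LC-MS/MS with channel sums equalised, and reported as log2 fold change in thermal stability against DMSO controls, with values from duplicates.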

[1] = compound: CCCS(=O)(=O)Nc1ccc(F)c(C(=O)c2c[nH]c3ncc(Cl)cc23)c1F
In short: as §1

barasertib = compound: CCN(CCCOc1ccc2c(Nc3cc(CC(=O)Nc4cccc(F)c4)[nH]n3)ncnc2c1)CCOP(=O)(O)O [barasertib]
In short: as §1

volasertib = compound: CC[C@@H]1C(=O)N(C)c2cnc(Nc3ccc(C(=O)N[C@H]4CC[C@H](N5CCN(CC6CC6)CC5)CC4)cc3OC)nc2N1C(C)C [volasertib]
In short: as §1

[2] = compound: CCn1c(C(=O)N(C2CC2)C2CC2)cc2c3c(ncn3C)c(Nc3cc(C)n(C)n3)nc21
In short: as §1

[3] = compound: CCn1cc(-c2ccnc3[nH]c(-c4cccc(CN(C)C)c4)cc23)c(-c2ccc(NC(=O)N(C)C)cc2)n1
In short: as §1

[4] = compound: CN1CCC(CNc2ccc3ncc(-c4cccc(OC(F)(F)F)c4)n3n2)CC1
In short: as §1

saracatinib = compound: CN1CCN(CCOc2cc(OC3CCOCC3)c3c(Nc4c(Cl)ccc5c4OCO5)ncnc3c2)CC1 [saracatinib]
In short: as §1

sotrastaurin = compound: CN1CCN(c2nc(C3=C(c4c[nH]c5ccccc45)C(=O)NC3=O)c3ccccc3n2)CC1 [sotrastaurin]
In short: as §1

[5] = compound: CC[C@@H]1C(=O)N(C)c2cnc(Nc3ccc(C(=O)NC4CCN(C)CC4)cc3OC)nc2N1C1CCCC1
In short: as §1

Sequence of UniProt O60504 (O60504 whole entry, looked up): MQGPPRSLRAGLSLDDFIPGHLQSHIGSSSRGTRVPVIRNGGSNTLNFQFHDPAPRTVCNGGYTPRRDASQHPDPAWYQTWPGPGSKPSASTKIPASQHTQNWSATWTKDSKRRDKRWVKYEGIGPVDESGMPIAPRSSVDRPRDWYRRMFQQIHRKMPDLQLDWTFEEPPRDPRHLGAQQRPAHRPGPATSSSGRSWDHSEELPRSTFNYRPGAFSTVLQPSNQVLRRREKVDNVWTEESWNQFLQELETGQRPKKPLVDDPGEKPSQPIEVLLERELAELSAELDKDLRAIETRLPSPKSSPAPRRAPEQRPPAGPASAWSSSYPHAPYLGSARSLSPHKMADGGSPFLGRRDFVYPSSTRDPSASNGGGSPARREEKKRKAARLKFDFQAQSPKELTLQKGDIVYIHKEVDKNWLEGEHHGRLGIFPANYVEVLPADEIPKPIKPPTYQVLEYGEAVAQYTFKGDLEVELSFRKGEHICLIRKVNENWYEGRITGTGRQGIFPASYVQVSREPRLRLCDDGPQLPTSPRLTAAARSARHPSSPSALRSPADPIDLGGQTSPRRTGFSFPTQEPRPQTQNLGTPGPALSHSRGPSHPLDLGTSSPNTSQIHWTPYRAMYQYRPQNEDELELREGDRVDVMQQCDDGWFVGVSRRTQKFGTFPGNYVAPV
Sequence of UniProt O95793 (O95793 whole entry, looked up): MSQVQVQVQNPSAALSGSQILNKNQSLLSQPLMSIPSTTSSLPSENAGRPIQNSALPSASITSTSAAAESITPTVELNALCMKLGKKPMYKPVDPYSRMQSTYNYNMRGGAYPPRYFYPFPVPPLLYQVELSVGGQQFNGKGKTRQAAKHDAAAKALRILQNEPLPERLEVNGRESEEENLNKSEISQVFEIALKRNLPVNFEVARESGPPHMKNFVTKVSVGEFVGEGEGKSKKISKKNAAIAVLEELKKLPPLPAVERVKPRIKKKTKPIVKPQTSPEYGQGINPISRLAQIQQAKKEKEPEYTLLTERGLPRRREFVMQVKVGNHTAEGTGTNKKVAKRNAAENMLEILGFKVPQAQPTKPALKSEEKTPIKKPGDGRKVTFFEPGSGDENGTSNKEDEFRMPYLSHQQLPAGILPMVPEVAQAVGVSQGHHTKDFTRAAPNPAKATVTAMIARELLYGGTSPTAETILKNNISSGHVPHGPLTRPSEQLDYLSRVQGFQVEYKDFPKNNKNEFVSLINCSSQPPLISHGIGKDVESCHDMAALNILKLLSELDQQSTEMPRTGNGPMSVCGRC
Sequence of UniProt Q9NP59 (Q9NP59 whole entry, looked up): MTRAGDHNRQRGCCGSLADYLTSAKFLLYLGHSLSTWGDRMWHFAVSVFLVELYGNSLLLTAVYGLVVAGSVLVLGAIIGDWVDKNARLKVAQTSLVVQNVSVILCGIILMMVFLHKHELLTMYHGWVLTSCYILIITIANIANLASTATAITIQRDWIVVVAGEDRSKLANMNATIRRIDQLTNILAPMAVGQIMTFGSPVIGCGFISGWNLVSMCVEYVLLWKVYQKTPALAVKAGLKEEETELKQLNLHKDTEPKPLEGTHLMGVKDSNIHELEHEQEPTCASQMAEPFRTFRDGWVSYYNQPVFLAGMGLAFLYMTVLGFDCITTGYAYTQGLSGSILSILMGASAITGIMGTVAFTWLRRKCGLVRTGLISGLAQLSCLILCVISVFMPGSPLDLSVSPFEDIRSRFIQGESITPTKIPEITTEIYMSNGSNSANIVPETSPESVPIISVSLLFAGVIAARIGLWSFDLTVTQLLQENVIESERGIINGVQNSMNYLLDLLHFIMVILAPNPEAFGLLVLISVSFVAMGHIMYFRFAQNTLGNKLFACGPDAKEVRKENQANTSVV
Sequence of UniProt O95391 (O95391 whole entry, looked up): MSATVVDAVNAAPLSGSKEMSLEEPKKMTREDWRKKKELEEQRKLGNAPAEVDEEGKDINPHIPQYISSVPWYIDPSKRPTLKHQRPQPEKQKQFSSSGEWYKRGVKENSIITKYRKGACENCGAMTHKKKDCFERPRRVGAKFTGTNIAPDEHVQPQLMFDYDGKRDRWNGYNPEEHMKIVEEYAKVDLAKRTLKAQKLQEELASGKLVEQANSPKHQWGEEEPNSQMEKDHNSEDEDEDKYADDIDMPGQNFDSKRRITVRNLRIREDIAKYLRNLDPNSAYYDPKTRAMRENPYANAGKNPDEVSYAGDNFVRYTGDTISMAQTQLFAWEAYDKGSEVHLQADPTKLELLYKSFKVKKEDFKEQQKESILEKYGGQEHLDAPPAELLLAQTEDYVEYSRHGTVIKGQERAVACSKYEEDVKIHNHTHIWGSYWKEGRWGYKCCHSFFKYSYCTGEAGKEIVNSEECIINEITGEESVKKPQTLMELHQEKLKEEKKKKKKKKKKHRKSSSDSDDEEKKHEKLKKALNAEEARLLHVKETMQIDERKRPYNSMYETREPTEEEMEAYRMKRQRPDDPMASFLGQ
Sequence of UniProt O75182 (O75182 whole entry, looked up): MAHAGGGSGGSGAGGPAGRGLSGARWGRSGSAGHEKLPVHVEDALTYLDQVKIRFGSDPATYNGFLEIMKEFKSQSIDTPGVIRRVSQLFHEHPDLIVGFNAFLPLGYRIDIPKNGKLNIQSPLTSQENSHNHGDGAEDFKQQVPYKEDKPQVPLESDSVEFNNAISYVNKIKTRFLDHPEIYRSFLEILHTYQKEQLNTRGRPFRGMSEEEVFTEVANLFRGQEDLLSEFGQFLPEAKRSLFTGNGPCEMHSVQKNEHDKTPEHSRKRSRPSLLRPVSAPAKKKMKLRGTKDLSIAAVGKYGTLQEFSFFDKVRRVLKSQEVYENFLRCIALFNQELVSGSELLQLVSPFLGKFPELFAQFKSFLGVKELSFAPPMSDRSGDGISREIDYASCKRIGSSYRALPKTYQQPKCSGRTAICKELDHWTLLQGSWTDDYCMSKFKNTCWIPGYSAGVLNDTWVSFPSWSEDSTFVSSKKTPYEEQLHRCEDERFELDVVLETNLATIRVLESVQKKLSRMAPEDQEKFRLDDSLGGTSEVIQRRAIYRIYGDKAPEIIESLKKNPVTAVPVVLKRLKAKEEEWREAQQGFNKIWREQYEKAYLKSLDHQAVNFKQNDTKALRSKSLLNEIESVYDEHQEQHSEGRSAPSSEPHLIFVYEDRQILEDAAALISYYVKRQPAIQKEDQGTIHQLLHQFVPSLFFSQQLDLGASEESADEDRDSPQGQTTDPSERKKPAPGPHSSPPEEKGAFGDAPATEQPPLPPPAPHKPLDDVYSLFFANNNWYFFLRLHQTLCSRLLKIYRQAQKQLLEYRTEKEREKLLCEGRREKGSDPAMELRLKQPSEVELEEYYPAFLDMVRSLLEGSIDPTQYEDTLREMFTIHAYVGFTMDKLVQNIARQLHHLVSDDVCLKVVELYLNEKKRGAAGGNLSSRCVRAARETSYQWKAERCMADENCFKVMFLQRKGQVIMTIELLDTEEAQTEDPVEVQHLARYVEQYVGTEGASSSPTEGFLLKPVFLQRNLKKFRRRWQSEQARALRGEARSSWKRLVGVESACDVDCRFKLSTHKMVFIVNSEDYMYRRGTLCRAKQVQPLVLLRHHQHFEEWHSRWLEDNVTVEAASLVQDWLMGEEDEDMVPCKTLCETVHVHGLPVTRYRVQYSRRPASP
Sequence of UniProt O60906 (O60906 whole entry, looked up): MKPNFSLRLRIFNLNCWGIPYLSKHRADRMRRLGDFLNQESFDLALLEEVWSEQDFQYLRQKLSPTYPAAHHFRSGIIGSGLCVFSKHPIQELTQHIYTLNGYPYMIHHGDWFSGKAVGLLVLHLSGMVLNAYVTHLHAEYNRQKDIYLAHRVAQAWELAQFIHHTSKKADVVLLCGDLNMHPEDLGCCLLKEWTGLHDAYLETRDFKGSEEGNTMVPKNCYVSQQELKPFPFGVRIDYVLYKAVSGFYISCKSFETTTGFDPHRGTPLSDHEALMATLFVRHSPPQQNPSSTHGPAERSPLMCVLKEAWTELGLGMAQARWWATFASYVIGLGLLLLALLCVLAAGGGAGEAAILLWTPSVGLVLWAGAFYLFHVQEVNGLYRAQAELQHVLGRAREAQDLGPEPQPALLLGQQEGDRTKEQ
Sequence of UniProt Q9BXS9 (Q9BXS9 whole entry, looked up): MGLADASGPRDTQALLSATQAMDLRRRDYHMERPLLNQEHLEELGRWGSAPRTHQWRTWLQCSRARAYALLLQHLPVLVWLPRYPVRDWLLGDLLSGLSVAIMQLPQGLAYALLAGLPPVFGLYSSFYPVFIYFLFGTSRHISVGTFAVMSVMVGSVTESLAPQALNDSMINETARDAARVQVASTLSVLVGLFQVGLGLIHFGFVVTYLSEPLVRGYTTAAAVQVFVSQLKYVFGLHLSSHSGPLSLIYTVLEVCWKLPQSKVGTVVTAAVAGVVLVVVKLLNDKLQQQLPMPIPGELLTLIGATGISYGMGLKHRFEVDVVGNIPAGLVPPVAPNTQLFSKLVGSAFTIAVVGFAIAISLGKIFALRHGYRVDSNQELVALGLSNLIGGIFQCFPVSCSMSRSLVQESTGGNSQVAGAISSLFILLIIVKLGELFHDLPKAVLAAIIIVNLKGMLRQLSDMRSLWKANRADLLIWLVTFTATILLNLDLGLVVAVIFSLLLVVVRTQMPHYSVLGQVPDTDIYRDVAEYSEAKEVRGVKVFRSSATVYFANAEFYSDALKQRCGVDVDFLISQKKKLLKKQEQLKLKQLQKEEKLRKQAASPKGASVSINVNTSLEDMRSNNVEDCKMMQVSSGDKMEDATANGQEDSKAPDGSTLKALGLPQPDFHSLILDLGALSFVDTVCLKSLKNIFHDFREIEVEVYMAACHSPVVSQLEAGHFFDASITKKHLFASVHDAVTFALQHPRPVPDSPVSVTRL
Sequence of UniProt P62306 (P62306 whole entry, looked up): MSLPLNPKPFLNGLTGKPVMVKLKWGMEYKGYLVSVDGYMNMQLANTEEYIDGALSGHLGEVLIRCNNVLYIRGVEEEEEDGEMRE
Sequence of UniProt B2RUZ4 (B2RUZ4 whole entry, looked up): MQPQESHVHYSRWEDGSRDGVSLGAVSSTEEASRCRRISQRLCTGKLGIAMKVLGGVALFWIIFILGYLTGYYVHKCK

Row | Target | log2 fold change (vemurafenib) | log2 fold change [1] | log2 fold change (barasertib) | log2 fold change (volasertib) | log2 fold change [2] | log2 fold change [3] | log2 fold change [4] | log2 fold change (saracatinib) | log2 fold change (sotrastaurin) | log2 fold change [5]
1 | SYK (UniProt P43405) | 0.184 | 0.065 | 0.092 | 0.027 | -0.123 | -0.644 (active) | -0.001 | -0.041 | 0.068 | –
2 | SNCA (UniProt P37840) | 0.042 | -0.039 | -0.027 | 0.072 | -0.022 | -0.109 | 0.287 | -0.035 | 0.068 | 0.08
3 | SLC30A6 isoform 2 (UniProt Q6NXT4) | -0.098 | 0.018 | 0.146 | 0.001 | -0.03 | -0.127 | 0.063 | – | -0.004 | 0.105
4 | TANK (UniProt Q92844) | 0.023 | 0.004 | 0.007 | -0.02 | 0.004 | 0.18 | -0.054 | 0.01 | 0 | -0.026
5 | SLC26A6 (UniProt Q9BXS9) | 0.106 | 0.086 | 0.421 (active) | 0.008 | 0.017 | -0.095 | 0.036 | -0.126 | 0.005 | 0.055
6 | STMN3 (UniProt Q9NZ72) | -0.123 | -0.006 | 0.098 | 0.002 | -0.066 | – | – | 0.053 | 0.009 | 0.096
7 | SORBS3 (UniProt O60504) | -0.092 | 0.067 | -0.032 | -0.129 | -0.05 | -0.025 | 0.004 | 0.052 | -0.011 | 0.034
8 | SNRPF (UniProt P62306) | 0.023 | 0.002 | 0.045 | 0.032 | -0.051 | -0.35 (active) | 0.24 | -0.044 | 0.042 | 0.067
9 | SRP54 (UniProt P61011) | 0.02 | -0.024 | 0 | -0.024 | 0.017 | -0.059 | 0.006 | 0.043 | 0.028 | 0.068
10 | TAOK2 (UniProt Q9UL54) | -0.039 | -0.041 | 0.059 | -0.056 | -0.077 | -0.005 | -0.003 | -0.005 | 0.109 | 0.021
11 | SMIM1 (UniProt B2RUZ4) | – | 0.013 | 0.002 | 0.026 | -0.096 | -0.036 | -0.222 | – | 0.088 | -0.108
12 | SLC25A36 (UniProt Q96CQ1) | -0.272 | 0.007 | – | -0.045 | 0.039 | -0.016 | 0.035 | -0.001 | -0.055 | 0.113
13 | SIN3B (UniProt O75182) | -0.042 | – | – | – | – | -0.061 | 0.267 | – | -0.099 | -0.092
14 | SLC35A3 isoform 2 (UniProt Q9Y2D2) | -0.024 | -0.031 | – | 0.005 | -0.374 | -1.1 (active) | 0.336 | – | -0.026 | 0.056
15 | STAU1 isoform 3 (UniProt O95793) | – | – | 0.014 | – | – | -0.166 | -0.016 | – | 0.092 | –
16 | SMARCA4 isoform 4 (UniProt P51532) | – | -0.047 | – | 0.043 | -0.192 | -0.086 | 0.057 | 0.119 | 0.325 | 0.049
17 | TARDBP (UniProt K7EN94) | 0.008 | – | – | – | – | – | – | – | – | -0.039
18 | STK3 isoform 2 (UniProt Q13188) | 0.046 | 0.04 | 0.032 | -0.047 | -0.012 | -0.017 | 0.216 | -0.01 | 0.142 | –
19 | SLU7 (UniProt O95391) | -0.043 | – | -0.07 | – | -0.004 | -0.188 | 0.166 | 0.093 | -0.027 | 0.062
20 | TAF11 (UniProt Q15544) | -0.055 | 0.166 | – | 0.037 | 0.086 | -0.028 | 0.086 | -0.021 | 0.026 | 0.14
21 | SMPD2 (UniProt O60906) | – | 0.179 | – | 0.032 | -0.017 | -0.003 | -0.104 | 0.018 | – | 0.051
22 | STK38L (UniProt Q9Y2H1) | – | – | – | – | -0.047 | – | – | -0.058 | -0.01 | -0.105

Row | Target | log2 fold change (vemurafenib) | log2 fold change [1] | log2 fold change (barasertib) | log2 fold change (volasertib) | log2 fold change [2] | log2 fold change [3] | log2 fold change [4] | log2 fold change (saracatinib) | log2 fold change (sotrastaurin) | log2 fold change [5]
23 | SLC39A13 (UniProt Q96H72) | – | – | – | – | 0.035 | – | – | – | – | –
24 | SHC1 (UniProt P29353) | – | – | – | – | – | -0.2 | -0.114 | – | – | –
25 | SZT2 (UniProt Q5T011) | – | -0.032 | 0.313 | -0.095 | 0.006 | 0.035 | 0.094 | -0.073 | – | 0.293
26 | SIX5 (UniProt Q8N196) | – | 0.031 | -0.026 | -0.046 | 0.084 | 0.538 | -0.132 | -0.093 | -0.009 | –
27 | STK17A (UniProt Q9UEE5) | – | – | – | – | – | 0.164 | -0.109 | – | – | –
28 | SRC isoform 2 (UniProt P12931) | – | 0.166 | 0.133 | -0.039 | -0.024 | 0.184 | -0.121 | – | – | 0.045
29 | STK17B (UniProt O94768) | – | – | – | – | -0.451 | – | – | -0.002 | 0.057 | –
30 | SKP2 (UniProt Q13309) | 0.417 | 0.093 | – | 0.05 | 0.025 | 0.121 | -0.008 | -0.011 | 0.032 | 0.193
31 | SHB (UniProt Q15464) | – | -0.049 | – | 0.072 | 0.113 | -0.125 | -0.162 | 0.003 | -0.003 | –
32 | SLC40A1 (UniProt Q9NP59) | 0.01 | -0.037 | – | 0.037 | -0.106 | -0.491 (active) | 0.067 | 0 | 0.026 | 0.123
33 | SH3BP2 isoform 4 (UniProt P78314) | 0.087 | -0.017 | -0.075 | -0.052 | 0.029 | -0.04 | 0.089 | 0.006 | 0.02 | –
34 | SMC4 (UniProt C9JJ64) | – | – | 0.152 | – | – | – | – | – | – | –
35 | STK26 isoform 3 (UniProt Q9P289) | – | – | – | – | – | – | – | -0.046 | -0.119 | 0.189
36 | SPAG1 (UniProt Q07617) | 0.041 | 0.028 | 0.018 | -0.137 | 0.083 | – | – | – | -0.02 | –
37 | SNRPD2 (UniProt K7EJB5) | 0.061 | -0.029 | – | 0.026 | 0.112 | – | – | -0.049 | 0.112 | -0.085
38 | SLC41A1 (UniProt Q8IVJ1) | – | 0.021 | – | -0.084 | 0.035 | 0.083 | 0.06 | – | 0.082 | 0.085
39 | SNAPC2 (UniProt Q13487) | – | – | -0.211 | – | 0.04 | 0.039 | 0.048 | 0.038 | 0.154 | –
40 | SNAP23 isoform 2 (UniProt O00161) | 0.172 | 0.09 | – | 0.003 | -0.029 | 0.123 | -0.061 | – | – | 0.052
41 | STAR (UniProt P49675) | 0.02 | – | – | – | 0.008 | 0.043 | -0.03 | 0.006 | 0.061 | 0.074
42 | SLCO4A1 (UniProt Q96BD0) | – | – | 0.037 | – | – | -0.015 | 0.042 | – | – | –
43 | SLC12A6 isoform 2 (UniProt Q9UHW9) | – | 0.009 | – | -0.178 | -0.021 | – | – | 0.042 | 0.057 | 0.053
